Data on eleven compounds can be found in PubChem BioAssay AID2202241 (National Center for Advancing Translational Sciences (NCATS), 2025).

Each structure is given as a SMILES string. The source made the active and inactive calls. No rule for the calls is given here. Square brackets hold non-standard residues; d marks the D form. Peptide text beside a SMILES is read from it. Dolaproine = CO[C@@H]([C@@H]1CCCN1)[C@@H](C)C(=O)O; Dil = CC[C@H](C)[C@H](NC)[C@@H](CC(=O)O)OC; NMeV = CN[C@H](C(=O)O)C(C)C

A short description of the experiment: Identification of antibody-drug conjugate (ADC) payloads which are substrates of ATP-binding cassette drug efflux transporters: cell line panel data. The conditions noted are these: 99 cancer cell line panel, CellTiter-Glo viability, 48 h; stronger effect = lower value. The text has this: Antibody-drug conjugates (ADCs) feature an antibody recognizing a specific protein joined to a potent toxic payload. Numerous antibody-drug conjugates have received FDA approval; however, clinical resistance arises. Resistance mechanisms include decreased expression or mutation of the antibody target, impaired payload release, or increased expression of ATP-binding cassette (ABC) efflux transporters associated with multidrug resistance. We therefore sought to characterize the activity of ADC payloads across a broad set of cancer cell lines. We performed a high-throughput screen with 27 common ADC payloads against a panel of 99 cell lines to assess sensitivity to various payloads. Duocarmycin DM and PNU-159682 were exquisitely toxic across the panel of cancer cell lines of varying origins. These findings highlight the potentially broad applicability of Duocarmycin DM and PNU-159682 as ADC payloads in future ADC development.
Compounds were sourced from Levena Biopharma (San Diego, CA), Selleck Chem (Houston, TX), ChemieTek (Indianapolis, IN), or Microsource Discovery Systems (Gaylordsville, CT). Cell line sources and culture conditions were as follows: CAL-27 (ATCC: CRL-2095) and Hs 766T (ATCC: HTB-134) were grown in DMEM media +10% FBS. RKO (ATCC: CRL-2577), A-427 (ATCC: […]), BT-20 (ATCC: HTB-19), Detroit562 (ATCC: CCL-138), HARA-B (Cytion: 300465), PA-1 (ATCC: CRL-1572), TCCSUP (ATCC: […]), UM-UC-3 (ATCC: CRL-1749), and WI-38 (ATCC: CCL-75) were grown in EMEM media +10% FBS. AGS (ATCC: CRL-1739) was grown in F12K media +10% FBS. JJN-3 (DSMZ: ACC 541) was grown in IMDM media +20% FBS. 769-P (ATCC: CRL-1933), 786-O (ATCC: CRL-1932), A-375 (ATCC: CRL-1619), A-431 (ATCC: CRL-1555), A-549 (ATCC: CCL-185), A2780 (Cytion: 300491), ACHN (ATCC: CRL-1611), BT-474 (ATCC: HTB-20), BT-549 (ATCC: HTB-122), CCRF-CEM (ATCC: CCL-119), Daudi (ATCC: CCL-213), HaCaT (Cytion: 300493), HCC38 (ATCC: CRL-2314), HCC827 (ATCC: CRL-2868), HCT15 (ATCC: CCL-225), HEL 92.1.7 (ATCC: TIB-180), Hs 352.Sk (ATCC: CRL-7250), Hs578T (ATCC: HTB-126), HT-1080 (ATCC: CCL-121), HuCC-T1 (Riken Bioresource Center: RCB1960), HuP-T3 (DSMZ: ACC 259), HuP-T4 (DSMZ: ACC 223), IM-9 (ATCC: CCL-159), JJ012 (Gift: Karina Galoian (University of Miami)), JM-1 (ATCC: CRL-10423), K-562 (ATCC: CCL-243), Kasumi-3 (ATCC: CRL-2725), KMS-12-BM (DSMZ: ACC 551), LOUCY (ATCC: CRL-2629), LoVo (ATCC: CCL-229), MCF-7 (ATCC: HTB-22), MDA-MB-231 (ATCC: HTB-26), MDA-MB-436 (ATCC: HTB-130), MDA-MB-468 (ATCC: HTB-132), MIA PaCa-2 (ATCC: CRL-1420), MM1.R (ATCC: CRL-2975), MM1.S (ATCC: CRL-2974), NALM-6 (ATCC: CRL-3273), NCI-H1299 (ATCC: CRL-5803), NCI-H1355 (ATCC: CRL-5865), NCI-H1395 (ATCC: CRL-5868), NCI-H1437 (ATCC: CRL-5872), NCI-H2122 (ATCC: CRL-5985), NCI-H2170 (ATCC: CRL-5928), NCI-H226 (ATCC: CRL-5826), NCI-H23 (ATCC: CRL-5800), NCI-H322M (NIH: NCI-60), NCI-H460 (ATCC: HTB-177), NCI-H522 (ATCC: CRL-5810), NCI-H929 (ATCC: CRL-3580), NIH 3T3 (ATCC: CRL-1658), OCI-M2 (DSMZ: ACC 619), OPM-2 (DSMZ: ACCC 50), OVCAR-3 (ATCC: HTB-161), OVCAR-4 (Gift: Phil Lorenzi MD Anderson), OVCAR-8 (Gift: Phil Lorenzi MD Anderson), Panc 10.05 (ATCC: CRL-2547), PANC-1 (ATCC: CRL-1469), Pfeiffer (ATCC: CRL-2632), PL45 (ATCC: CRL-2558), PSN1 (ATCC: CRL-3211), Raji (ATCC: CCL-86), RD (Gift: Mari Yohe NCI), RPMI-8226 (ATCC: CRM-CCL-155), RS4;11 (ATCC: CRL-1873), SK-BR-3 (ATCC: HTB-30), SK-MEL-28 (ATCC: HTB-72), SMS-CTR (Gift: Mari Yohe NCI), SNU-16 (ATCC: CRL-5974), SU-DHL-8 (ATCC: CRL-2961), SU.86.86 (ATCC: CRL-1837), SW1990 (ATCC: CRL-2172), SW403 (ATCC: CCL-230), SW480 (ATCC: CCL-228), SW579 (ATCC: HTB-107), T-47D (ATCC: HTB-133), T24 (ATCC: HTB-4), and U-937 (ATCC: CRL-1593.2) were grown in RPMI +10% FBS. U266B1 (ATCC: TIB-196) were grown in RPMI +15% FBS. ME-1 (ATCC: HB-119), MOLM-13 (DSMZ: ACC 554), AMO1 (DSMZ: ACC 538), MOLP-8 (DSMZ: ACC 569), MV4-11 (ATCC: CRL-9591), PL-21 (DSMZ: ACC 536), and L-363 (DSMZ: ACC 49) were grown in RPMI +20% FBS. […]
Consider `COC(=O)c1cc2c3c(cc(O)c2[nH]1)N(C(=O)c1cc2cc(OC)c(OC)c(OC)c2[nH]1)CC3CCl` (stereo unspecified), for which the viability AUC is 651 (active).
Consider `CC(C)(C)OC(=O)Nc1ccc2[nH]c(C(=O)N3C[C@@H](CCl)c4c3cc(O)c3ccccc43)cc2c1`, for which the viability AUC is 645 (active).
For `CCN(C(C)=O)[C@H]1CO[C@@H](O[C@H]2[C@H](O[C@H]3C#C/C=C\C#C[C@]4(O)CC(=O)C(NC(=O)OC)=C3/C4=C\CSSSC)O[C@H](C)[C@@H](NO[C@H]3C[C@H](O)[C@H](SC(=O)c4c(C)c(I)c(O[C@@H]5O[C@@H](C)[C@H](O)[C@@H](OC)[C@H]5O)c(OC)c4OC)[C@@H](C)O3)[C@@H]2O)C[C@@H]1OC` the value was 700 (active); for `COc1cccc2c1C(=O)c1c(O)c3c(c(O)c1C2=O)C[C@@](O)(C(=O)CO)C[C@@H]3O[C@H]1C[C@H]2[C@H](O[C@@H]3[C@@H](OC)OCCN32)[C@H](C)O1`, 549 (active).
For `CCN[C@H]1CO[C@@H](O[C@H]2[C@H](O[C@H]3C#C/C=C\C#C[C@]4(O)CC(=O)C(NC(=O)OC)=C3/C4=C\CSSSC)O[C@H](C)[C@@H](NO[C@H]3C[C@H](O)[C@H](SC(=O)c4c(C)c(I)c(O[C@@H]5O[C@@H](C)[C@H](O)[C@@H](OC)[C@H]5O)c(OC)c4OC)[C@@H](C)O3)[C@@H]2O)C[C@@H]1OC` the value was 635 (active); for `CN(C)CCOc1ccc2[nH]c(C(=O)N3C[C@@H](CCl)c4c3cc(O)c3ccccc43)cc2c1`, 514 (active); for `CC[C@H](C)[C@@H]([C@@H](CC(=O)N1CCC[C@H]1[C@H](OC)[C@@H](C)C(=O)N[C@@H](Cc1ccccc1)C(=O)O)OC)N(C)C(=O)[C@@H](NC(=O)[C@@H](NC)C(C)C)C(C)C` (H-[NMeV]V[Dil][Dolaproine]F-OH), 938 (active).
For `CC[C@H](C)[C@@H]([C@H](N)CC(=O)N1CCC[C@H]1[C@H](OC)[C@@H](C)C(=O)N[C@@H](Cc1ccccc1)c1nccs1)N(C)C(=O)[C@@H](NC(=O)[C@H](C(C)C)N(C)C)C(C)C` the value was 769 (active); for `COc1ccc(C2=CN3C(=O)c4cc(OC)c(OCCCOc5cc6c(cc5OC)C(=O)N5C=C(c7ccc(N)cc7)C[C@@H]5C=N6)cc4N=C[C@H]3C2)cc1`, 762 (active); for `COc1cc2cc(c1Cl)N(C)C(=O)C[C@H](O)[C@]1(C)O[C@H]1[C@H](C)C1C[C@@](O)(NC(=O)O1)[C@H](OC)/C=C/C=C(\C)C2`, 1010 (active).
As for `CC[C@H](C)[C@@H]([C@H](N)CC(=O)N1CCC[C@H]1[C@H](OC)[C@@H](C)C(=O)N[C@@H](Cc1ccccc1)c1nccs1)N(C)C(=O)[C@@H](NC(=O)[C@@H](NC)C(C)C)C(C)C`, the viability AUC was 738 (active).
